Source: PubChem (National Center for Advancing Translational Sciences (NCATS))
Shown is part of a subset that was picked to be rich in hits.
ClpP mod – qHTS Assay for Activators of ClpP; AID 651965, 2013; 340,000 tested, 1.9% active; Potency, µM (doses to about 57.5 µM), for inactives: at the highest dose activity change, negative = active; purified B. subtilis ClpP, FRET peptide cleavage, 20 min; ATP-dependent Clp protease proteolytic subunit (Bacillus subtilis (strain 168)), P80244; active = well fitted falling curve with a large enough effect; inconclusive = small, poorly fitted or top-dose-only effect; inactive = no such curve, though single readings can be large or run the other way; note: potency is the fitted concentration of half-maximal effect; the source files actives as falling curves though it sought activators and does not explain the sign; nearly all actives have a fitted effect of over 65% in size
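Purified B. subtilis ClpP, 10 microg/mL final in Tris/HCl pH8 with KCl, BSA, glycerol and Tween-20, cleaved an Abz/nitrotyrosine-quenched decapeptide. Fluorescence (ex 320, em 430) was read at 0 and 20 min at room temperature. Delta was normalized to 5.8 microM ADEP and DMSO/no-enzyme controls.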
mIDH1 inhibitor – human IDH1 R132H inhibition. O75874. IDH1-R132H enzyme, NADPH consumption, diaphorase/resazurin fluorescence. Potency, µM (titrated, usually from 76.6 µM), for inactives: at the highest dose activity change, negative = inhibition, most hits filed as inhibitors. 390,000 tested, 0.093% active; note: potency is the fitted concentration of half-maximal effect; % is set by controls: 0 for no effect and ±100 for the full control effect; nearly all actives have a fitted effect of over 65% in size
Target sequence (O75874 whole entry R132H, stated change not applied): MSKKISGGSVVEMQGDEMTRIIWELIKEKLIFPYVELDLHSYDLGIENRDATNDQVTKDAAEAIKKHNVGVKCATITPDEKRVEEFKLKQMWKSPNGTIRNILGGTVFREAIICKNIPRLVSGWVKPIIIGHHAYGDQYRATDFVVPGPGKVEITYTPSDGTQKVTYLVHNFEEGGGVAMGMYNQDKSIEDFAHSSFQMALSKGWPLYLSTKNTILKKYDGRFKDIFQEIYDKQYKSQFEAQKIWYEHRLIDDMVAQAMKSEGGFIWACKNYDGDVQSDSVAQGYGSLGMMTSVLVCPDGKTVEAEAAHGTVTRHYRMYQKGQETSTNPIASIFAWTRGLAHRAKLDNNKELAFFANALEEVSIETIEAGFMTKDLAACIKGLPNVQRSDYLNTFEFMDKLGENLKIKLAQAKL
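IDH1-R132H (0.5 ug/mL) preincubated 30 min with compound, then NADPH (0.016 mM) and alpha-KG (2 mM) added; 80 min at RT, pH 7.5. Remaining NADPH coupled via diaphorase/resazurin to fluorescence (540/590 nm); concentration-response curves normalized to no-enzyme control.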
LDHA inh – blocks human lactate dehydrogenase A; purified LDHA, NADH/diaphorase-resazurin fluorescence; hits give low values; P00338; 480,000 tested, 0.15% active; activity change, % (values are at about 110 or 230 µM); in the data active = activity change below about -30%; inconclusive = mostly about -25% to -30%;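 note: plate controls were DMSO wells for no effect and wells without enzyme for full effect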
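Human LDH5 (2 nM) was incubated with 0.06 mM NADH and 0.2 mM pyruvate for 5 min at room temperature in Tris pH 7.4. Remaining NADH was coupled through diaphorase/resazurin, and resorufin fluorescence was read at 0 and 20 min.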
Mito fusion act – inhibitors of mitochondrial division or activators of mitochondrial fusion; S. cerevisiae fusion-defective mutant growth rescue, CellTiterGlo 48 h; Potency, µM (doses to about 46.1 µM), for inactives: at the top dose growth rescue (activation), usual class: activators; 320,000 tested, 0.23% active; note: potency is the fitted concentration of half-maximal effect; % of control where 0% means no effect; nearly all actives have a fitted effect of over 45% in size
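Temperature-sensitive fusion-defective S. cerevisiae (e.g. fzo1-1, mgm1-5) were grown with compound in YPEG medium (3% ethanol, 3% glycerol) for 48 hours at 37C. Growth rescue was measured as viability by CellTiterGlo luminescence after 10 minutes at ambient.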
RGS4 inhibitor – human RGS4 inhibition. P49798. Transcreener GDP fluorescence polarization, RGS4-accelerated GTP hydrolysis. 390,000 tested, 0.039% active. Potency, µM (titrated, usually from 114 µM), for inactives: at the top dose activity change, negative = inhibition, actives largely listed as inhibitors; note: potency is the fitted concentration of half-maximal effect; % is set by controls: 0 for no effect and ±100 for the full control effect; nearly all actives have a fitted effect of over 75% in size
Target sequence (P49798 whole entry, looked up): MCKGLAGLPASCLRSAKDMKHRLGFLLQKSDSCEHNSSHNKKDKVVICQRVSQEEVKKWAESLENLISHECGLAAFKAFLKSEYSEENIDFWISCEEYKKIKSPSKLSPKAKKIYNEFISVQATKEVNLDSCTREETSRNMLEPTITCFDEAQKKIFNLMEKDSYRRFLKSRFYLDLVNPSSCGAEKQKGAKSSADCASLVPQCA
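MLSMR compounds (23 nl, pin-transferred) preincubated 10 min at room temperature with a 500nM (2x) first reagent, then RGS4 at 900nM (2x) plus Transcreener GDP mix added; fluorescence polarization (620/688 nm) read before and after 90 min at 30 °C.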
S-ASM inh – inhibitors of human secretory acid sphingomyelinase | P17405 | placental ASM, HMU-PC fluorogenic substrate, 60 min | Potency, µM (series often up to 57.5 µM), inactives show top-dose activity change, negative = inhibition, actives largely listed as inhibitors | 340,000 tested, 0.006% active | AID 504937; note: potency is the fitted concentration of half-maximal effect
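Human placenta-derived ASM preincubated with compound 10 min at room temperature, then reacted with 9 uM (final) fluorogenic HMU-PC substrate for 60 min at 37 C. Stop solution raises pH to 10; fluorescence read at Ex 386/Em 447 nm.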
* = called active by the depositor; [ ] = dose if it differs, or a comment. Unless noted, calls come from the whole dose curve; as a rule, active = well fitted curve in the direction sought with a large enough effect; inconclusive = small, poorly fitted or top-dose-only effect, or another doubt; inactive = no such curve, though single readings can be large; an effect the other way counts as inactive or inconclusive.

Results for CSc1ccc(CCNC(=O)c2ccc3c(c2)c(C)c(C)n3Cc2ccc(F)cc2)cc1 ?
ClpP mod: inconclusive; mIDH1 inhibitor: 0%; LDHA inh: 0; RGS4 inhibitor: -1%

What do the screens show for `O=c1c2oc3ccccc3c2n(Cc2cccc(Cl)c2)c(=O)n1Cc1ccc2c(c1)OCO2`?
ClpP mod: -27%; mIDH1 inhibitor: -9%; LDHA inh: -6; RGS4 inhibitor: -5%

Results for CCCOC(=O)C1=C(C)NC2=C(C(=O)CCC2)C1c1cccc(OC)c1OC (stereo not given) ?
ClpP mod: 25µM*; mIDH1 inhibitor: 4%; LDHA inh: -3; Mito fusion act: 4%; RGS4 inhibitor: 29%; S-ASM inh: 395%

How did O=C(OCC#CCSc1nnc(-c2cccc3ccccc23)o1)c1ccco1 do in these assays?
ClpP mod: 28µM*; mIDH1 inhibitor: 2%; LDHA inh: 4; Mito fusion act: -4%; RGS4 inhibitor: 9%; S-ASM inh: 0%

How did CN1CCN(CCCNC(=O)c2cn(C3CCCCC3)c(=O)c3c2c2ccccc2n3C)CC1 do in these assays?
ClpP mod: inconclusive; mIDH1 inhibitor: 0%; LDHA inh: 0; Mito fusion act: 3%; RGS4 inhibitor: -33%; S-ASM inh: 19%

What do the screens show for `COc1cc2c(c(OC)c1OC)-c1c(cc3c(c1O)OCO3)C[C@@H](C)[C@@H](C)C2`?
ClpP mod: 2%; mIDH1 inhibitor: 0%; LDHA inh: 4; Mito fusion act: 18µM*; RGS4 inhibitor: 0%; S-ASM inh: -6%

How did CCS(=O)(=O)c1ccc2oc(Nc3ccc(Oc4ccccc4)cc3)nc2c1 do in these assays?
LDHA inh: 2

Results for CCOc1ccc(-n2cc(-c3ccccc3)c3c(NCc4ccccc4)ncnc32)cc1 ?
ClpP mod: 5%; mIDH1 inhibitor: -14%; LDHA inh: -3; RGS4 inhibitor: 16%

What do the screens show for `COC(=O)c1c(-c2ccc(F)cc2)csc1NC(=O)CN1CCOCC1`?
LDHA inh: 11

Results for Cc1ccc(CNC(=O)C2CCN(C(=O)c3csc(Nc4ccc(C)cc4)n3)CC2)cc1 ?
LDHA inh: 9

What do the screens show for `Cc1cc(-c2nnc(CN3CCN(c4cnn(-c5ccccc5)c(=O)c4Cl)CC3)o2)c(C)o1`?
LDHA inh: 1

How did CCCCc1c(C)[nH]n(-c2nc3ccccc3[nH]2)c1=O do in these assays?
LDHA inh: -11

What do the screens show for `N#Cc1cc2c(cc1C(=O)C1CC1)OCCO2`?
LDHA inh: -8

Results for CCCNC(=O)CSc1c2c(nc3ccc(Cl)cc13)CCCC2 ?
ClpP mod: -1%; mIDH1 inhibitor: -7%; LDHA inh: -2; RGS4 inhibitor: 7%

What do the screens show for `CC(OC(=O)Cn1[nH]c(=O)c2ccccc2c1=O)C(=O)Nc1cccc(Cl)c1Cl` (stereo not given)?
LDHA inh: -17

What do the screens show for `CN(C)CCCN(CC1CCOC(C)(C)C1)C(=O)c1ccco1` (stereo not given)?
LDHA inh: 5

How did Nc1c(C(=O)Nc2ccccc2Br)sc2nc(-c3cccs3)ccc12 do in these assays?
ClpP mod: 32µM*; mIDH1 inhibitor: -6%; LDHA inh: -11; RGS4 inhibitor: -17%

Results for CCc1nc2n(n1)C1(CCCCC1)[C@@H]1CCCC[C@@H]1N2C(=O)C1CC1 ?
LDHA inh: -1

Results for O=C(Nc1ccc(Cl)cc1)c1ccc(OCC2CCCO2)cc1 (stereo not given) ?
ClpP mod: 14µM*; mIDH1 inhibitor: 2%; LDHA inh: -8; Mito fusion act: 9%; RGS4 inhibitor: 11%; S-ASM inh: -1%

How did CC(=O)N1N=C(c2ccc3ccccc3c2)OC1(C)C do in these assays?
ClpP mod: 14%; mIDH1 inhibitor: 11%; LDHA inh: 1; Mito fusion act: 19%; RGS4 inhibitor: 2%; S-ASM inh: 2%

Results for CCOc1ccc(CNC(=O)c2cnc3sc(N(CC)CC)nn3c2=O)cc1 ?
ClpP mod: 1%; mIDH1 inhibitor: 8%; LDHA inh: -3; RGS4 inhibitor: -22%

Results for O=C(Cn1c(=O)n(Cc2nc(-c3ccccc3)no2)c(=O)c2cc3c(cc21)OCO3)Nc1ccccc1 ?
ClpP mod: 18µM*; mIDH1 inhibitor: 0%; LDHA inh: -4; RGS4 inhibitor: 1%

How did CC1CCCCC1NC(=O)COC(=O)COc1ccccc1F (stereo not given) do in these assays?
ClpP mod: 28µM*; mIDH1 inhibitor: -3%; LDHA inh: -7; RGS4 inhibitor: 19%; S-ASM inh: 7%

How did Nc1ccc(Sc2cnn(-c3ccccc3)c(=O)c2Cl)cc1 do in these assays?
ClpP mod: 20µM*; mIDH1 inhibitor: 9%; LDHA inh: -4; Mito fusion act: 8%; RGS4 inhibitor: -20%; S-ASM inh: -4%

What do the screens show for `COc1ccc(Oc2coc3c(CN(C)C)c(O)ccc3c2=O)cc1`?
ClpP mod: 28µM*; mIDH1 inhibitor: -3%; LDHA inh: -2; Mito fusion act: 3%; RGS4 inhibitor: 45%; S-ASM inh: 51%

Results for c1ccc(CC2CCN(c3nc4ccccc4n4nnnc34)CC2)cc1 ?
ClpP mod: 16µM*; mIDH1 inhibitor: 3%; LDHA inh: -7; Mito fusion act: 5%; RGS4 inhibitor: 17%; S-ASM inh: 1%

What do the screens show for `COc1ccc2nc(SCc3ccccc3C)nc(C)c2c1`?
ClpP mod: 7.1µM*; mIDH1 inhibitor: -5%; LDHA inh: -7; Mito fusion act: -7%; RGS4 inhibitor: 28%; S-ASM inh: 156%

How did C=CCNC(=O)c1c2c(nc3ccccc13)-c1ccccc1CC2 do in these assays?
ClpP mod: 32µM*; mIDH1 inhibitor: 1%; LDHA inh: -1; Mito fusion act: 4%; RGS4 inhibitor: -5%; S-ASM inh: -3%

How did COc1cc(CN2CCNC(=O)C2CC(=O)N(C)CCCN2CCOCC2)cc(OC)c1 (stereo not given) do in these assays?
ClpP mod: -2%; mIDH1 inhibitor: 9%; LDHA inh: 1; Mito fusion act: 1%; RGS4 inhibitor: 28%; S-ASM inh: 8%

How did CCN1CCc2c(sc(NC(=O)Nc3cccc(C)c3)c2C(N)=O)C1 do in these assays?
LDHA inh: 17
